Mtb hypoxia rep – Mtb hypoxia fluorescent reporter inhibition; M. tuberculosis hypoxia-regulated fluorescent reporter, fluorescence; fluorescence inhibition, % (concentration not given with the values); 300,000 tested, 0.1% active; in the data active means fluorescence inhibition mostly above about 23%, no sharp cut-off; inactive means mostly below about 17%
SSB-PriA inh – blocks PriA binding to SSB C-terminal tail; AlphaScreen SSBct-PriA binding, biotinylated peptide; inhibition, % at 33 µM; 430,000 tested, 0.6% active; AID 1272365; in the data active means inhibition mostly above about 37%, no sharp cut-off; inactive means mostly below about 20%;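 further: plate controls were negative control peptide for no effect and reference peptide for full effect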
Vc quorum ag – quorum light induction in luxS cqsA deficient V. cholerae | 350,000 tested, 0.16% active | V. cholerae BH1578 lux reporter, luminescence, 6 h | AID 588436 | activation, % at 18.7 µM; in the data active means activation mostly above about 9.7%, no sharp cut-off
MazF activator – MazEF (E. coli) toxin RNase activation; 350,000 tested, 0.32% active; AID 504720; activation, % at 20 µM; P0AE70; FAM/BHQ RNA-DNA oligo cleavage fluorescence, 5 h; in the data active means activation above about 50%
Target sequence (P0AE70 whole entry, looked up): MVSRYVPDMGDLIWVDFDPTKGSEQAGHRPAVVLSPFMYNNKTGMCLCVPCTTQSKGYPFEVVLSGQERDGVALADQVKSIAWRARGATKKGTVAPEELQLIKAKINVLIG
Numbers without * were called inactive; i = inactive; / = not tested or not shown; + = active, no number; ! = not confirmed by another sample. Most compounds without a hit are left out; they make up all but 0.94% or so of the library.

SMILES	Mtb hypoxia rep	SSB-PriA inh	Vc quorum ag	MazF activator
CN1CCN(N=Cc2c3ccccc3c(Cl)c3ccccc23)CC1	5.8	52.9*	/	/
O=C(Cc1csc(Nc2cccc(Cl)c2)n1)NCCc1c[nH]c2ccccc12	/	36.0*	/	/
Nc1ccc(S(=O)(=O)Nc2nc3ccccc3o2)cc1	74.6*	2.3	-0.9	5.8
Cn1cccc1C(CNC(=O)c1ccc(C(C)(C)C)cc1)N1CCCC1 (stereo not drawn)	/	9.0	/	/
CCCCCn1c(NS(=O)(=O)c2ccc(C)cc2)c(S(=O)(=O)c2ccc(C)cc2)c2nc3ccccc3nc21	/	67.0*	/	/
Cc1csc(NC(=O)c2c[nH]c3c(Cl)cccc3c2=O)n1	/	3.0	/	/
CCCCn1c(NS(=O)(=O)c2ccc(Cl)cc2)c(C(=O)OCC)c2nc3ccccc3nc21	/	67.9*	/	/
O=C(NCC(c1cccnc1)N1CCN(c2ccc(F)cc2)CC1)c1ccc2c(c1)OCO2 (stereo not drawn)	7.1	4.8	i	0.9
COC(=O)c1ccc(Nc2cc(C)nc3cc(C(F)(F)F)ccc23)cc1	/	-11.0	/	/
Cc1cc(C(=O)NCc2cc(C(=O)O)oc2C)c(C)o1	5.7	-15.8	16.7*	2.9
O=C(NCCCN1CCN(c2ccccc2)CC1)c1ccc(F)cc1Cl	/	-8.0	/	/
Clc1cccc(Cl)c1Cn1nnc(N2CCCC2)n1	35.5*	-16.1	-0.9	6.3
O=Nc1c(O)n(Cc2ccc(Cl)cc2)c2ccccc12	10.8	10.1	225.8*	8.1
O=C(Cn1cc2c(n1)CCCC2)NC1CCCCCC1	/	-14.8	-0.4	1.5
O=C(N/N=C\c1cc([N+](=O)[O-])ccc1O)C12CC3CC(CC(C3)C1)C2	/	-4.0	/	/
O=C(O)c1cccc(N2C(=O)C3C4CC(C(Br)C4Br)C3C2=O)c1 (stereo not drawn)	/	-13.0	/	/
COc1ccc(C(=O)Nc2nc(C)c3cc4c(cc3n2)OCO4)cc1	37.6*	-0.5	i	-7.8
COc1ccc(CC2CN3C(=NCC3Cc3ccc(O)cc3)N2CCNC(=O)c2ccc(C)c(Br)c2)cc1 (stereo not drawn)	-12.7	/	/	/
COc1ccc(C(=O)NNC2=Nc3cccc4cccc2c34)cc1	7.1	8.5	-0.3	50.0*
NC(=O)C[C@H](NC(=O)c1ccc(Cl)cc1)C(=O)OCc1ccccc1	27.8*	1.9	-0.5	4.5
CN(C)CCN(C(=O)c1ccc(C(=O)c2ccccc2)cc1)c1nc2cc3c(cc2s1)OCO3	5.4	43.0*!	-0.2	-15.0
Cc1cc(NC(=O)c2ccc(F)c(F)c2)n(-c2nc3c(cnn3-c3ccc(C)c(C)c3)c(=O)[nH]2)n1	/	-10.0	/	/
CN1NC(C(=O)Nc2nc(-c3ccccn3)cs2)=CCC1=O	/	123.5*	/	/
CCN1C(=O)NC(=O)/C(=C\c2cn(CC(=O)N3CCCCC3C)c3ccccc23)C1=O (stereo not drawn)	1.9	-3.0	i	+
Cc1cc(/C=C2\C(=O)NC(=O)N(Cc3ccco3)C2=O)c(C)n1-c1ccc(C(=O)O)cc1	-9.8	6.0	-1.0	-6.2
SMILES	Mtb hypoxia rep	SSB-PriA inh	Vc quorum ag	MazF activator
CC(=O)N1CCc2c(sc(NC(=O)CS(=O)(=O)c3ccc(Cl)cc3)c2C(N)=O)C1	/	3.0	/	/
COC(=O)CCCSc1nccn1-c1ccccc1	10.9	13.2	0.6	4.8
CCN=C1S/C(=C\c2cn(CC)c3ccccc23)C(=O)N1CC	-5.3	-14.7	0.2	-7.0
Cn1cc(CC(=O)N2CC(c3nc(-c4ccc[nH]c4=O)no3)C2)c2ccccc21	/	-3.0	/	/
O=C(c1c(F)cccc1F)N1CCN(c2ccc(-c3cccs3)nn2)CC1	/	18.0	/	/
CN(C)CCCN(C(=O)c1ccc(C(=O)c2ccccc2)cc1)c1nc2cc3c(cc2s1)OCCO3	1.2	41.0*!	0.6	5.0
C=CCNc1oc(Cc2cccc3ccccc23)nc1C#N	12.2	3.3	-0.1	-13.8
CCOC(=O)NCc1nn(CCN2CCCC2)c(=O)c2ccccc12	/	-2.0	/	/
Oc1cc2c(cc1O)[C@H]1c3ccc(O)c(O)c3OC[C@@]1(O)C2	/	-1.4	-0.8	231.3*
COc1ccc(Cn2cc3c(-c4ccc(F)cc4)nnc-3c3cc(OC)c(OC)cc32)cc1	5.8	-9.3	-0.2	557.9*
O=C(NCCCNc1ccc(C(F)(F)F)cc1[N+](=O)[O-])c1ccc(F)cc1	5.6	-14.8	-0.3	61.5*
Cc1ccc(S(=O)(=O)N(C(=O)c2ccncc2)c2ccc3oc(=O)sc3c2)cc1	/	-1.0	/	/
Cc1ccc(C(=O)CSc2cccc3cccnc23)c(C)c1	/	17.4	/	/
CCCCOc1ccc(C(=O)Nc2ccc(S(=O)(=O)Nc3cc(C)on3)cc2)cc1OC	10.9	-4.4	/	56.5*
Oc1c(N=Nc2ccc(F)cc2)ccc2ccccc12	/	38.6*	-1.3	-9.9
CCOC(=O)c1cnc(-n2[nH]c(C)cc2=O)[nH]c1=O	-4.2	93.3*	-0.2	-4.9
COc1ccc(-c2cc(-c3cccs3)nc(SCC(=O)NC[C@H]3CCCO3)c2C#N)cc1	/	-8.0	/	/
O=C(CSc1n[nH]c(-c2ccccn2)n1)Nc1ccc(F)cc1	-1.0	81.6*	-0.4	-25.9
Cc1c(N2C(=O)/C(=C\c3ccc(N(C)C)cc3)N(C)C2=S)c(=O)n(-c2ccccc2)n1C	/	7.2	-0.4	130.6*
COc1cccc(N2CCN(c3ncnc4c3[nH]c3ccc(F)cc34)CC2C)c1 (stereo not drawn)	-2.9	42.1*	-0.3	11.7
O=[N+]([O-])c1c(NCCCO)cc(Sc2nc3ccccc3s2)c2nonc12	20.8	-15.1	-0.6	113.8*
CN(C)CCN1C(=O)C(=O)C(=C(O)c2ccc(F)cc2)C1c1ccccn1 (stereo not drawn)	/	7.0	/	/
Cc1cc(NC(=O)C(=O)NCC[C@H](O)c2ccco2)no1	/	-8.0	/	/
N#CC(=Cc1ccccn1)c1nc(-c2ccc(Cl)cc2)cs1	/	/	i	12.7
N=C(N)c1ccc(Cl)cc1	1.0	-8.9	-1.3	-2.9
SMILES	Mtb hypoxia rep	SSB-PriA inh	Vc quorum ag	MazF activator
Cc1ccc(N=Nc2ccc3ccccc3c2O)cc1	10.0	-5.3	1.9	21.9
N#C/C(=C\c1ccccc1[N+](=O)[O-])C(=O)NC1CCCCC1	-3.1	-3.5	i	423.3*
CCCOc1cccc(C2C(C(=O)c3ccco3)=C(O)C(=O)N2c2nnc(C)s2)c1 (stereo not drawn)	/	-2.8	-0.1	-38.2
CN1CCN(C(=O)CC2CSc3nc4c(cnn4-c4cccc(Cl)c4)c(=O)n32)CC1 (stereo not drawn)	/	9.0	/	/
COc1cccc([C@H](CNC(=O)Nc2cccc(OC)c2OC)OC)c1	/	6.0	/	/
Cc1cc2cc(C(c3nnnn3Cc3ccccc3)N3CCc4ccccc43)c(=O)[nH]c2cc1C (stereo not drawn)	1.1	-19.6	i	-6.5
Cc1cc(/C=C2\C(=O)NC(=O)N(Cc3ccccc3Cl)C2=O)c(C)n1-c1ccc(C(=O)O)cc1	8.3	-11.3	-0.4	59.1*
Cc1nnc(NN=Cc2cc([N+](=O)[O-])c(N3CCC(C)CC3)cc2N2CCC(C)CC2)n1N	-1.0	42.3*	/	/
Cc1ccccc1-c1noc(Cn2c(=O)n(C(C)C)c(=O)c3ccccc32)n1	/	-17.0	/	/
Cc1cccc(NC(=O)Nc2ccc(CN3CCN(c4ccccn4)CC3)cc2)c1	/	41.0*	/	/
NC(=O)c1cc2c3ccccc3ccn2c1-c1ccccc1	20.1	-4.8	i	51.0*
NC(=O)CCc1csc(NC(=O)Nc2ccccc2)n1	/	-12.0	/	/
O=C1N/C(=N\N=C/c2ccco2)SC1c1ccccc1 (stereo not drawn)	/	-11.0	/	/

Screening results as filed in PubChem BioAssay.
